Assay [1] concerns the target Nuclear receptor coactivator 3 (Homo sapiens) (UniProt Q9Y6Q9). Description: NCOA3 GAL4-fusion reporter inhibition – cell-based, luminescence, quadruplicate, confirmation (AID 588792;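 active means mean inhibition over 43.08%, the solvent-only control mean plus 3 SD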;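 further: 0% = DMSO treated cells and 100% = gossypol at 36 µM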). The settings on record: HEK293 GAL4-SRC3 luciferase reporter, at 3.6 µM, stronger effect = higher value.
The test system of assay [2] is transactivating tegument protein VP16 (Human herpesvirus 1), Gal4-VP16 luciferase reporter. Description: repression of VP16-driven luciferase reporter – cell-based, luminescence, high throughput, counter-screen for SRC3 inhibitor project (AID 588794). Conditions: mammalian cells, at 3.6 µM, stronger effect = higher value.
Assay [3] has as its target Nuclear receptor coactivator 1 (Homo sapiens) (UniProt Q15788). Description: NCOA1 GAL4-fusion reporter inhibition – cell-based, luminescence, quadruplicate, confirmation (AID 588820;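 active means mean inhibition above 46.68%, the untreated control wells mean plus 3 SD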;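 further: 0% = DMSO wells and 100% = gossypol 36 µM treated wells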). The settings on record: HEK293 GAL4-SRC1 luciferase reporter, at 3.6 µM, stronger effect = higher value. (In a reporter assay the amount or activity of a reporter protein is the signal.)
Assay [4] in a line: repression of VP16-driven luciferase reporter – cell-based, luminescence, high throughput, counter-screen for SRC1 inhibitor project (AID 588824; in the data active means inhibition above about 25%). The settings on record: cell-based VP16 transactivation luciferase luminescence; at 3.6 µM; stronger effect = higher value.
The test system of assay [5] is transactivating tegument protein VP16 (Human herpesvirus 1). Description: compounds suppressing VP16-driven luciferase signal – cell-based, luminescence, single concentration, counter-screen for SRC2 inhibitor project (AID 652007; in the data active means inhibition above about 36%). Conditions: cell-based VP16 transactivation luciferase reporter, at 8.9 µM, stronger effect = higher value.
The target of assay [6] is Nuclear receptor coactivator 2 (Homo sapiens) (UniProt Q15596). Nature of the assay: inhibition of GAL4-SRC2 driven luciferase expression – cell-based, luminescence, HEK293, triplicate, confirmation (AID 652008;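 active means mean inhibition above 46.5%, the solvent-only control mean plus 3 SD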;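 further: 0% = DMSO-treated cells and 100% = Gossypol at 36 µM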). The settings on record: HEK293 GAL4-SRC2 luciferase reporter, at 8.9 µM, stronger effect = higher value.

From PubChem BioAssay come the findings set out here.

A number with no mark means an inactive call. Activity calls are given as the source filed them. Unless noted, no stated cut-off is given here; in the data, active means inhibition above about 30%; inactive means the rest.

Sequence of Nuclear receptor coactivator 3 (Homo sapiens) (Q9Y6Q9 whole entry, looked up, the tested form may be a part): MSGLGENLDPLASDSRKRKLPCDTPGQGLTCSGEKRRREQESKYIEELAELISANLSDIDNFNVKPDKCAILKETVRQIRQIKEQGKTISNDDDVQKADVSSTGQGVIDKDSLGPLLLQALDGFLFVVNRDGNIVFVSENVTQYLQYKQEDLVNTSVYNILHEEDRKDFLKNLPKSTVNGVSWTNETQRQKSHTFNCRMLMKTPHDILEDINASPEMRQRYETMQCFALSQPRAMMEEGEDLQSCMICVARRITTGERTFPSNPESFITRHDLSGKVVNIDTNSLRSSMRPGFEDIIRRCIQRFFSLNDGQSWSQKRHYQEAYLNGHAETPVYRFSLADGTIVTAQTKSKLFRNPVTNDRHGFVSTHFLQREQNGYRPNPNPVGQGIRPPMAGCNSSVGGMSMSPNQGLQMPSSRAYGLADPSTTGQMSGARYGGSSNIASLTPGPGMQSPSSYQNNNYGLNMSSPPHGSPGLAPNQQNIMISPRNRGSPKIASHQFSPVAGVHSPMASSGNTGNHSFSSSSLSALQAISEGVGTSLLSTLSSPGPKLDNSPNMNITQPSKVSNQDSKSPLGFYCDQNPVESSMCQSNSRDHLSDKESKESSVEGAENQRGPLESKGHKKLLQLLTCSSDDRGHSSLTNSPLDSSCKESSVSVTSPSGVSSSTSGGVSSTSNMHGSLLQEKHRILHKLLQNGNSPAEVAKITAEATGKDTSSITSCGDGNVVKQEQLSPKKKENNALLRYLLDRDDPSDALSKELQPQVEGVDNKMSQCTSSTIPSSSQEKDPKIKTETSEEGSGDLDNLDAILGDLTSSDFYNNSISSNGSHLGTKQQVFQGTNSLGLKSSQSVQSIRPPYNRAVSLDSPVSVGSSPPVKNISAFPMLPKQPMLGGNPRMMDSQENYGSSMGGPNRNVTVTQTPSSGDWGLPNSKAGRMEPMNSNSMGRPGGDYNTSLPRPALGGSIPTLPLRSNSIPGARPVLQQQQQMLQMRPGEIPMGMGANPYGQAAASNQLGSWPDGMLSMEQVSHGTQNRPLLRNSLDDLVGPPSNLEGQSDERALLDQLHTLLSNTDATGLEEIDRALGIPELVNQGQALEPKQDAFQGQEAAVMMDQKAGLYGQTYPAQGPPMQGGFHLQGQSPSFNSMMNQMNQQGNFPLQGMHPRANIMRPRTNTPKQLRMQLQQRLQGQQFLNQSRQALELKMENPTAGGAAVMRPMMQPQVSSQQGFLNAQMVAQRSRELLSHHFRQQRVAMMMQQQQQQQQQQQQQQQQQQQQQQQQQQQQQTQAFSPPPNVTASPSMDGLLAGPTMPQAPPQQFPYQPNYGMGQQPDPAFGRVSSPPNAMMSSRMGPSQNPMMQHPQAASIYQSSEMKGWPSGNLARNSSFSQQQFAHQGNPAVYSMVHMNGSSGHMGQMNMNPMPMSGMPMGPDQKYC
Sequence of Nuclear receptor coactivator 1 (Homo sapiens) (Q15788 whole entry, looked up, the tested form may be a part): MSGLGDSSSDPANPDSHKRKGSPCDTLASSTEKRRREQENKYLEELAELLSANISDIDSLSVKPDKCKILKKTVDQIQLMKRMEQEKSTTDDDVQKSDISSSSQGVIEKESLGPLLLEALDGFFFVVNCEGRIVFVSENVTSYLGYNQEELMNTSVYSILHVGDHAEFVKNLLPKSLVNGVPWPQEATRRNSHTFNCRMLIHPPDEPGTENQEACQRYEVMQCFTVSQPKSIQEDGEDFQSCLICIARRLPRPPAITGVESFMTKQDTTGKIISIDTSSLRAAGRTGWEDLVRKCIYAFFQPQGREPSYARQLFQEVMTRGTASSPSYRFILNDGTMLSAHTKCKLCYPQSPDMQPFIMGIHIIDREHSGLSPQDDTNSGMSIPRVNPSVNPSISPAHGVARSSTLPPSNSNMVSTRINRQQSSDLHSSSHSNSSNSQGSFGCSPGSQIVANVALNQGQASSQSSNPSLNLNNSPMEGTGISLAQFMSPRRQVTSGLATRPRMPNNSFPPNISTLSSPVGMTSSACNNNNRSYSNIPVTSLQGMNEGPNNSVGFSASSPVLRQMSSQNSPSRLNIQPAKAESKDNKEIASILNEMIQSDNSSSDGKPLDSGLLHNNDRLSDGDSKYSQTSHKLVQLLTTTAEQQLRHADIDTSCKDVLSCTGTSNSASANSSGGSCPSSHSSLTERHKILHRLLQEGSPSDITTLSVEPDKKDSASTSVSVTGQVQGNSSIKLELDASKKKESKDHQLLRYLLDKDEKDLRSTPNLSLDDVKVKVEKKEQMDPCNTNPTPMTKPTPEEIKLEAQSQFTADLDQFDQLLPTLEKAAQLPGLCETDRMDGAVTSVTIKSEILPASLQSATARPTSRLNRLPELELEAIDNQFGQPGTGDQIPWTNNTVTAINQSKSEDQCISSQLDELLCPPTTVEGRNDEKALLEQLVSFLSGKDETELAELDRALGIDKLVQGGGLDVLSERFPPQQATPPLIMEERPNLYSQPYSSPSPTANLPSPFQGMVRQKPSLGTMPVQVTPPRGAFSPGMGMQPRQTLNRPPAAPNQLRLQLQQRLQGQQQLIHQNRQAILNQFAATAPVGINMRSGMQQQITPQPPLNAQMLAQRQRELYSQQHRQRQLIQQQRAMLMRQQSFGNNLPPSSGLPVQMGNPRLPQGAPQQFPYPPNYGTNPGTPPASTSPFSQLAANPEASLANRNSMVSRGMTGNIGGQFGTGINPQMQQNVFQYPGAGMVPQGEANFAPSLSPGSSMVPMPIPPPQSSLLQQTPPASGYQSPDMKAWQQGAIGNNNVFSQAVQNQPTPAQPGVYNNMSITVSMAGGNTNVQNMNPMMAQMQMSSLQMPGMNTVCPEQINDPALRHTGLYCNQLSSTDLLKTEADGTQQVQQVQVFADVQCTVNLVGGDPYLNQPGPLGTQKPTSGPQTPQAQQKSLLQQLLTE
Sequence of Nuclear receptor coactivator 2 (Homo sapiens) (Q15596 whole entry, looked up, the tested form may be a part): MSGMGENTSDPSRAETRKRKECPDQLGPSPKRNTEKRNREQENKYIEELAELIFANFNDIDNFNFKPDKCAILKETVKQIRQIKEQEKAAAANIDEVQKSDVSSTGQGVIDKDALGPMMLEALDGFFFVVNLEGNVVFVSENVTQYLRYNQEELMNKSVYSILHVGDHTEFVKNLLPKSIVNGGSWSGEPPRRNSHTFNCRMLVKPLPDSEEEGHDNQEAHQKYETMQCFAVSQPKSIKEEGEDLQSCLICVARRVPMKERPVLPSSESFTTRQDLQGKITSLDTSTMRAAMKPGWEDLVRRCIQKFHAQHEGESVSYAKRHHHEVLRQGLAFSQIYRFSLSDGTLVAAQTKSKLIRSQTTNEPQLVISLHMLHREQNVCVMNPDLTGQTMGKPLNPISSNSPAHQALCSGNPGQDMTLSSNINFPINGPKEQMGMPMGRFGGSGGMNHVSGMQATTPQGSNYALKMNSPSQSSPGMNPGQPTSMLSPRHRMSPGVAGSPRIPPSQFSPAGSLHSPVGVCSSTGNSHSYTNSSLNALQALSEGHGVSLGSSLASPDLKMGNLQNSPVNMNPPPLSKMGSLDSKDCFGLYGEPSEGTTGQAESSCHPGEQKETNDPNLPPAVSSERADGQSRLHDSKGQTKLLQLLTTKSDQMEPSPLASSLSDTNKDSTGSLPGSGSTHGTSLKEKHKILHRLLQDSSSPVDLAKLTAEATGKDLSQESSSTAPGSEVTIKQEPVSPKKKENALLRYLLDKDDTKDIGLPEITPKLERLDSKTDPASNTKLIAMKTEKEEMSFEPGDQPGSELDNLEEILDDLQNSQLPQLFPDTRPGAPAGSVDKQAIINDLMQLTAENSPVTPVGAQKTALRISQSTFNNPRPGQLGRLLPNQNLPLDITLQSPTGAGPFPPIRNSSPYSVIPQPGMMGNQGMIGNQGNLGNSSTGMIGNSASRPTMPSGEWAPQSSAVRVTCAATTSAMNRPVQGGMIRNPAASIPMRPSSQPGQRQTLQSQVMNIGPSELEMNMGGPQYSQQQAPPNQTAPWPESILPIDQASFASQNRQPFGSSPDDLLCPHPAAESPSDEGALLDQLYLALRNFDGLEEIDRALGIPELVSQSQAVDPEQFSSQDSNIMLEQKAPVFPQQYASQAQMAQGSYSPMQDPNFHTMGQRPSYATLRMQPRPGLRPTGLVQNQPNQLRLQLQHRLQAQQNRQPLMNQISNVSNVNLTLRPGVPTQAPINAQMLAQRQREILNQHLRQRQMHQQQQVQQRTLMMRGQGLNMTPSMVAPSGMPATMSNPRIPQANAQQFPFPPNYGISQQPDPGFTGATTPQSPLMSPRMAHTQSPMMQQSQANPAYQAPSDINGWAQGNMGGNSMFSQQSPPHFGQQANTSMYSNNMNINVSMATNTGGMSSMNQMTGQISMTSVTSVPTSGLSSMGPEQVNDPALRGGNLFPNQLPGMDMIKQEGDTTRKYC

`O=c1cc(-c2ccccc2Cl)oc2c([N+](=O)[O-])c(O)cc(O)c12`: the inhibition (in general, the change of the read-out against control, counted positive when it falls) is 61.5% (active) in assay [1]; 44.4% (active) in assay [2]; 51.9% (active) in assay [3]; 37% (active) in assay [4]; 4.67% in assay [5]; 52.9% (active) in assay [6].

As for `O=C(/C=C/c1ccccc1)CC(O)(c1ccccc1)C(F)(F)F` (stereo not drawn), the inhibition was 38.5% in assay [1]; 31% (active) in assay [2]; 12.9% in assay [3]; 45.9% (active) in assay [4]; 21.8% in assay [5]; 32.7% in assay [6].

As to `CC(C)(C)C(=O)Nc1ccc(N=Nc2ccccc2)cc1`, the inhibition in assay [1] was 69.1% (active); in assay [2] it was 28.6%; in assay [3] it was -19.6%; in assay [4], -23.9%; in assay [5] it was 54.7% (active); in assay [6], 66% (active).

For the molecule `CC(=O)c1sc(NC(=O)C2(F)C(F)(F)C(F)(F)C(F)(F)C(F)(F)C2(F)F)nc1C`, the inhibition in assay [1] was 66.5% (active); in assay [2], 79% (active); in assay [3], 60.4% (active); in assay [4], 84.5% (active); in assay [5], 4.16%; in assay [6], 23.9%.

Take `Cc1ccc(C)c(N2CCN(C(=O)CCS(=O)(=O)c3ccc4c(c3)NC(=O)CO4)CC2)c1`: the inhibition is -1.43% in assay [1]; 16.3% in assay [2]; -0.57% in assay [3]; 17.9% in assay [4]; 3.15% in assay [5]; 15.3% in assay [6].

For the molecule `C=CC[n+]1c(-c2ccc(C)cc2)csc1Nc1ccc(NC(C)=O)cc1`, the inhibition was 29.6% in assay [1]; -12.8% in assay [2]; 4.13% in assay [3]; -3.13% in assay [4]; 62.2% (active) in assay [5]; 86.8% (active) in assay [6].

On to `CCc1c(C#N)sc(C(N)=O)c1CC`, for which the inhibition was 27.8% in assay [1]; 20.5% in assay [2]; 20.6% in assay [3]; 13.2% in assay [4]; 8.1% in assay [5]; 25.6% in assay [6].

Consider `COc1ccc2[nH]c(=O)c3c(c2c1)OC(C)(C)C=C3`, for which the inhibition in assay [1] is 77.6% (active); in assay [2] it was 41.7% (active); in assay [3], 69.9% (active); in assay [4], 44% (active); in assay [5], 9.64%; in assay [6] it was 51.3% (active).

With `O=C(CCCc1nc(-c2ccccc2Cl)no1)NC1CCCC1`, the inhibition is 36.4% in assay [1]; -6.22% in assay [2]; 22.9% in assay [3]; -0.83% in assay [4]; 26.2% in assay [5]; 92.2% (active) in assay [6].

For the molecule `c1cc2[nH]snc2c2nc(C3CC3)nc12`, the inhibition in assay [1] is 63.9% (active); in assay [2], 18.3%; in assay [3] it was 53.3% (active); in assay [4], 23.3%; in assay [5], -12.6%; in assay [6], 19%.

For the molecule `C=CCOc1ccc(/C=C2\SC(=S)N(CCC(=O)O)C2=O)cc1`, the inhibition in assay [1] is 32.8%; in assay [2] it was -27%; in assay [3] it was 35.5%; in assay [4], -38.4%; in assay [5], -24.5%; in assay [6], 91.5% (active).

Turning to `Cc1nnc(SCC(=O)N2CCC(c3noc4ccc(F)cc34)CC2)s1`, the inhibition is 85.1% (active) in assay [1]; 48.4% (active) in assay [2]; 69.4% (active) in assay [3]; 45.1% (active) in assay [4]; 6.59% in assay [5]; 44.8% in assay [6].

As for `Cc1cc(C(=O)COC(=O)c2cccnc2Cl)c(C)n1CC1CCCO1` (stereo not drawn), the inhibition is 19.6% in assay [1]; 27.6% in assay [2]; -18.2% in assay [3]; -20.1% in assay [4]; 6.65% in assay [5]; 56.6% (active) in assay [6].

For `Oc1ccc(N=Nc2ccc3c(c2)OCCO3)c2cccnc12`, the inhibition is 19.8% in assay [1]; -38.3% in assay [2]; 4.34% in assay [3]; -39.5% in assay [4]; -16.8% in assay [5]; -7.52% in assay [6].

On to `Cc1noc(/C=C/c2ccccn2)c1[N+](=O)[O-]`, for which the inhibition in assay [1] is 54.6% (active); in assay [2], 47.8% (active); in assay [3], 48.4% (active); in assay [4], 37% (active); in assay [5] it was 25.9%; in assay [6] it was 29.3%.

Consider `Nc1ncccc1C(=O)OCC(=O)N1CCN(S(=O)(=O)c2ccc(Cl)cc2)CC1`, for which the inhibition was 32.3% in assay [1]; 22.3% in assay [2]; 23.2% in assay [3]; 20.6% in assay [4]; -4.99% in assay [5]; 25.8% in assay [6].

Turning to `COc1ccc(CC(=O)Nc2cccc(-c3nnc(-c4ccccc4)o3)c2)cc1OC`, the inhibition in assay [1] is 10.5%; in assay [2] it was 32.9% (active); in assay [3], -12.5%; in assay [4] it was 41.1% (active); in assay [5], 27.1%; in assay [6], 68.5% (active).

Take `COc1ccc(C(=O)C(CN2CCOCC2)c2ccccc2)cc1` (stereo not drawn): the inhibition in assay [1] was 1.7%; in assay [2], 20.9%; in assay [3], 0.8%; in assay [4] it was 20.6%; in assay [5], 6.4%; in assay [6], 35%.

Take `O=C(Nc1ccc2c(c1)OCCO2)C(c1ccnc2ccccc12)N1CCN(c2ccc(C(F)(F)F)cn2)CC1` (stereo not drawn): the inhibition in assay [1] was 24.6%; in assay [2], 18.1%; in assay [3], 11.8%; in assay [4], 30.7% (active); in assay [5], -0.8%; in assay [6], 57.8% (active).

Take `CCc1ccn2cc(-c3cc(-c4ccccc4)no3)nc2c1`: the inhibition in assay [1] is 2.16%; in assay [2] it was 7.18%; in assay [3], -92.4%; in assay [4], -4.46%; in assay [5], 36.5% (active); in assay [6] it was 61.6% (active).

`Cc1ccc(Sc2c(C=O)c3ccccc3n2C)cc1`: the inhibition is 63.2% (active) in assay [1]; 42.4% (active) in assay [2]; 54% (active) in assay [3]; 46.9% (active) in assay [4]; 7.13% in assay [5]; 42.5% in assay [6].

On to `COc1ccc(/C=C/C(=O)Nc2ccccc2C(=O)O)cc1OC`, for which the inhibition in assay [1] was -1.26%; in assay [2], -3.34%; in assay [3], -73.2%; in assay [4] it was -29.6%; in assay [5] it was 26.9%; in assay [6], 37.8%.

On to `COc1ccccc1-c1cc2nc(-c3ccccc3)cc(N3CCN(C(=O)c4ccco4)CC3)n2n1`, for which the inhibition in assay [1] is 30.4%; in assay [2], 48.6% (active); in assay [3], 17.6%; in assay [4] it was 25.1%; in assay [5], 62.7% (active); in assay [6] it was 60.3% (active).
